AMA1-RON2 inh = qHTS for Inhibitors of AMA1-RON; Towards Development of Antimalarial Drug Lead: Primary Screen; hit rate 0.2% among 360,000; AID 720542, 2013; AlphaScreen AMA1-biotinylated RON2 peptide binding; Potency, µM (highest dose often 58.2 µM), inactives show at the highest dose activity change, negative = inhibition, hits mostly inhibitors;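 also: potency is read from the fitted curve at half-maximal effect; 0% = vehicle wells and -100% = peptide control; nearly all actives have a fitted effect of over 45% in size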
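AMA1 (3D7) with his tag at 25 nM final met compounds first, then biotinylated RON2 peptide at 25 nM; detection used donor plus acceptor beads, 10 µg/mL apiece, read by AlphaScreen after 30 min at room temperature.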
Pf growth 96h = Primary qHTS for delayed death inhibitors of the malarial parasite plastid, 96 hour incubation. Potency, µM (top dose mostly 28.7 µM), for inactives: top-dose activity change, negative = inhibition, usual class: inhibitors. P. falciparum luciferase reporter growth, 96 h. hit rate 6.9% among 320,000. AID 504834, 2011; also: potency is read from the fitted curve at half-maximal effect; % is scaled to controls: 0 for no effect and ±100 for the full control effect
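P. falciparum expressing integrated firefly luciferase, in erythrocytes at 2% hematocrit, 0.05% parasitemia, incubated with compounds 96 h at 37 C, 5% CO2. Growth inhibition read as loss of luminescence; two-generation exposure targets delayed-death apicoplast inhibitors.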
CHX counter = Cycloheximide Counterscreen for Small Molecule Inhibitors of Shiga Toxin | cell reporter, cycloheximide protein synthesis inhibition counterscreen | max response, % | AID 2314, 2010 | hit rate 12% among 300,000; in the data active = max response mostly above about 13%, no sharp cut-off; inactive = mostly below about 14%; also: read at 38.3 µM for the half of the compounds with a filed dose; 0% is about no effect
HCV inhibitor = qHTS Assay for Inhibitors of Hepatitis C Virus (HCV); AID 651820, 2012; Huh7.5.1 HCVcc-Cre infection, luciferase reporter, 44 h; Potency, µM (series often up to 41.8 µM), for inactives: top-dose activity change, negative = inhibition, hits mostly inhibitors; hit rate 3.4% among 340,000; also: potency is read from the fitted curve at half-maximal effect; % is scaled to controls: 0 for no effect and ±100 for the full control effect
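Cells (1,000/well) were plated 4 h before compound, then infected with HCVcc-Cre virus (~0.5 moi). After 44 h further culture, infection was read as luciferase luminescence following a 15 min substrate incubation at room temperature.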
Pf growth 48h = Primary qHTS for delayed death inhibitors of the malarial parasite plastid, 48 hour incubation. hit rate 5.9% among 310,000. P. falciparum luciferase growth in erythrocytes, 48 h. Potency, µM (series often up to 28.7 µM), for the others: top-dose activity change, negative = inhibition, hits mostly inhibitors; also: potency is read from the fitted curve at half-maximal effect; % is scaled to controls: 0 for no effect and ±100 for the full control effect
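Growth was read as firefly luciferase luminescence after a 48 h, 37 C, 5% CO2 exposure of compounds to reporter-bearing P. falciparum cultures (0.1% parasitemia, 2% hematocrit final) in Albumax-supplemented RPMI 1640.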
Shiga toxin inh = A qHTS for Small Molecule Inhibitors of Shiga Toxin; Vero cells, Shiga toxin protein synthesis inhibition reporter; inhibition, % at 38.7 µM; hit rate 9.2% among 290,000; in the data active = inhibition mostly above about 28%, no sharp cut-off; inactive = mostly below about 43%; also: 0% is about no effect
The depositor's hits bear a star; i = inactive; ? = inconclusive; / = not tested or not shown; [ ] = dose if it differs, or a comment. This is a sample that favours compounds with a hit; in the whole collection about 21% have one here. Unless noted, calls follow the shape of the dose curve; as a rule, active = well fitted curve in the direction sought with a large enough effect; inconclusive = small, poorly fitted or top-dose-only effect, or another doubt; inactive = no such curve, though single readings can be large; an effect the other way counts as inactive or inconclusive.

SMILES | AMA1-RON2 inh | Pf growth 96h | CHX counter | HCV inhibitor | Pf growth 48h | Shiga toxin inh
Cc1c(NC(=O)Nc2ccc3c(c2)OCO3)cccc1[N+](=O)[O-] | 15% | 0% | 42* | -5% | 65% | 77*
O=C1NC(c2ccccc2Cl)=N/C1=C/c1ccco1 | -15% | -30% | 38* | 9% | 15% | 61*
O=c1[nH]c(/C=C/c2ccccc2F)nc2ccccc12 | -5% | -30% | 34* | -18% | 154% | 71*
O=C1CC(c2ccsc2)c2cc3c(cc2N1)OCCO3 (stereo unspecified) | -5% | 12µM* | -1 | ? | ? | 9
COc1cc(C2=NOC(C(=O)NCc3ccco3)C2)cc(OC)c1OC (stereo unspecified) | -1% | 0% | -1 | 1% | -26% | 8
O=C(NCc1cc(Cl)cc(Cl)c1)c1ccc2nc([C@@H]3O[C@H](CO)[C@@H](O)[C@H]3O)[nH]c2c1 | -7% | / | / | / | / | /
CCc1c(C)nc2cc(-c3ccc(Cl)cc3)[nH]n2c1=O | 5% | 0% | 35* | -12% | ? | 35*
O=C(Nc1ccc(S(=O)(=O)N2CCN(Cc3ccccc3)CC2)cc1)c1cnccn1 | 0% | ? | -1 | 6.3µM* | -6% | 26
CCOc1ccc(/C=N/NC(=O)CSc2n[nH]c(=O)[nH]c2=O)cc1OC | ? | 41% | -2 | 6% | ? | -4
O=C(CC1C(=O)NCCN1C(=O)c1ccccc1)Nc1cc(Cl)ccc1Cl (stereo unspecified) | -11% | 23% | -1 | / | 78% | -4
COc1cccc(OC)c1C(=O)Nc1ccc2c(c1)OCCO2 | 19% | 15% | -3 | 12% | 21% | 25
CC1=C(C(=O)N2CCOCC2)CC(CC(=O)NCc2cccc3ccccc23)C(=O)N1Cc1ccccc1 (stereo unspecified) | -12% | / | / | / | / | /
O=[N+]([O-])c1cccc2ccc(/C=C/c3cccc(Br)c3)nc12 | -23% | 0% | 42* | ? | 21% | 70*
O=C(COC(=O)c1cncc(Br)c1)NCc1cccs1 | 0% | / | / | 5% | / | /
O=C(Nc1ccc(NC(=O)c2ccco2)cc1)c1ccco1 | -6% | ? | -6 | 7% | 11% | -14
FC(F)(F)c1cccc(N2CCC(N=CN3CCCCCC3)=N2)c1 | ? | ? | 39* | ? | ? | 49*
CC1CCCCN1C(=O)CSc1nc(-c2ccccc2)cn1N (stereo unspecified) | -6% | 47% | 25* | 5% | 77% | 46*
O=C(Nc1cc(Cl)ccc1Cl)c1ccc(-c2ccccc2)cc1 | -1% | ? | 17* | 2% | 54% | 35
CC[C@H](C)[C@H](NC(=O)[C@H](Cc1ccc(O)cc1)NC(=O)[C@H](CCCNC(=N)N)NC(=O)[C@H](CCCNC(=N)N)NC(=O)[C@H](CC(C)C)NC(=O)[C@H](CCC(N)=O)NC(=O)[C@@H](NC(=O)[C@H](CCC(=O)O)NC(=O)[C@H](Cc1ccc(O)cc1)NC(=O)[C@H](CCC(N)=O)NC(=O)[C@H](C)NC(=O)[C@H](CCCNC(=N)N)NC(=O)[C@H](CCC(N)=O)NC(=O)[C@H](CCC(=O)O)NC(=O)[C@H](Cc1cnc[nH]1)NC(=O)[C@@H](NC(=O)[C@H](C)NC(=O)[C@H](Cc1ccc(O)cc1)NC(=O)[C@H](CC(=O)O)NC(=O)CNC(=O)[C@@H]1CCCN1C(=O)[C@H](Cc1ccc(O)cc1)NC(=O)[C@H](CCSC)NC(=O)[C@@H]1CCCN1C(=O)[C@H](CCC(=O)O)NC(=O)[C@H](CC(C)C)NC(=O)[C@@H]1CCCN1C(=O)[C@H](C)N)[C@@H](C)O)[C@@H](C)O)C(=O)N[C@@H](CC(N)=O)C(=O)N[C@H](C(=O)N[C@@H](CC(C)C)C(=O)N[C@H](C(=O)N[C@@H](CCCNC(=N)N)C(=O)N1CCC[C@H]1C(=O)N[C@@H](CCCNC(=N)N)C(=O)N[C@@H](Cc1ccc(O)cc1)C(N)=O)[C@@H](C)O)[C@@H](C)O | / | / | -6 | / | / | -1
O=C(CS(=O)CC(=O)NC12CC3CC(CC(C3)C1)C2)Nc1ccc(F)cc1 (stereo unspecified) | 0% | ? | -3 | -10% | 13% | -5
CCOC(=O)C1(C)CCN1C(=O)c1cc2ccccc2s1 (stereo unspecified) | -9% | / | / | / | / | /
CCOC(=O)[C@@H]1[C@H]2COc3ccc(Br)cc3[C@@H]2N2C(=O)N(c3ccc(Cl)cc3)C(=O)[C@]12C | -4% | / | / | -2% | / | /
CSCc1c(C(=O)Nc2ccc3c(c2)OCO3)oc2ccccc12 | 4% | 25% | 19* | -28% | 6% | 60*
O=C(NCc1ccc2c(c1)OCO2)C1COc2ccccc2O1 (stereo unspecified) | 13% | ? | 13 | 1% | 59% | 34*
Cc1cc(/C=C2/SC(=S)N(c3ccc([N+](=O)[O-])cc3)C2=O)c(C)n1-c1cccnc1 | -10% | 16% | -2 | 2.5µM* | 13µM* | -2
SMILES | AMA1-RON2 inh | Pf growth 96h | CHX counter | HCV inhibitor | Pf growth 48h | Shiga toxin inh
O=C(Nc1ccc(NC(=O)c2ccco2)c(Cl)c1)c1ccc2c(c1)OCCO2 | 2% | 165% | 27* | ? | 109% | 64*
O=C(N/N=C/c1cccnc1)c1ccccc1Cl | -5% | -20% | 17* | -6% | 15% | 61*
O=C(/C=C/c1ccc(F)cc1)NC(=S)Nc1ccccc1C(=O)NC1CCCCC1 | 26% | -1% | 1 | ? | 0% | -3
O=C(O)c1c(C(=O)O)c(-c2ccc(F)cc2)n2c1CCC2 | -13% | 13% | -3 | 30% | 3% | 1
COCCNC(=O)COc1ccc(C)cc1C | 3% | 45% | 12 | 8% | / | 37
CN(CC(=O)Nc1cccc(S(=O)(=O)NC2=NCCC2)c1)Cc1ccccc1Cl | 15% | ? | / | -2% | -26% | /
CCOc1ccc(S(=O)(=O)NC2CCCCC2C)cc1 (stereo unspecified) | 17% | / | / | 8% | / | /
O=C(NNC(=O)c1ccccc1-n1cccc1)c1cccnc1 | 19% | / | / | / | / | /
COc1ccc(N2CCN(S(=O)(=O)CCNC(=O)/C=C/c3ccc4c(c3)OCO4)CC2)cc1 | -8% | ? | / | ? | -17% | /
Cc1c(NS(=O)(=O)c2cccc(C(=O)OCC(=O)c3ccc(Cl)cc3)c2)c(=O)n(-c2ccccc2)n1C | -11%[11.6 µM] | / | / | -15% | / | /
COc1ccc(OCCCCn2c(CO)nc3ccccc32)cc1 | 0% | ? | 3 | -20% | -3% | 17
Cc1ccc(C(=O)Nc2nnc(C)s2)cc1 | 10% | 1% | 27* | 0% | i | 64*
Clc1ccc2c(N/N=C/c3ccccc3Br)ccnc2c1 | 9% | 0.52µM* | -3 | ? | 0.66µM* | 11
CC(C)(C)C(=O)OCc1nc(-c2ccc3c(c2)OCCO3)cs1 | 14% | 162% | 54* | -1% | 91% | 114*
CCOC(=O)c1ccc(N/C(=N\S(=O)(=O)c2ccc(F)cc2F)c2ccccc2)cc1 | 2% | 6.6µM* | 1 | -25% | ? | -4
CCSc1nc2ccccc2n1CC(N)=O | -4% | / | -2 | -3% | -21% | 1
COc1ccc(/C=C2/SC(=O)N(CC(O)Cn3c4ccccc4c4ccccc43)C2=O)cc1 (stereo unspecified) | 20% | ? | -1 | -3% | ? | -9
Cc1ccccc1/C=C/C12NC(=O)CN1c1ccccc1C2(C)C (stereo unspecified) | 3% | ? | 24* | -21% | ? | 63
C/C(=N\NC(=O)c1nnn(-c2nonc2N)c1C)c1ccc(OCc2ccccc2)cc1 | 10% | 5% | 22* | 3% | 50% | 57*
COc1cc(OC)cc(N(C(=O)c2snc(C(N)=O)c2N)C(C(=O)NCC2CCCO2)c2ccc(C)o2)c1 (stereo unspecified) | / | 36% | -2 | / | 4.7µM* | 3
C[C@H](CO)N1C[C@H](C)[C@@H](CN(C)S(=O)(=O)c2cn(C)cn2)Oc2cc(Br)ccc2S1(=O)=O | 1% | / | / | / | / | /
O=C(O)Cn1nc(-c2ccc(Cl)cc2)ccc1=O | -5% | 13µM* | -1 | 11% | 3%[0.00184 µM] | -4
Cc1ccn2c(C(=O)c3ccc(Cl)cc3)cnc2c1 | -5% | -32% | 51* | ? | / | 91*

Screening results: PubChem BioAssay, National Center for Advancing Translational Sciences (NCATS)
